In PubChem BioAssay (EPA / NIEHS):
Where “and” joins values, the source holds several entries; their conditions need not be identical. Equal entries are not always repeated. Records with an inconclusive call do not appear. Calls of active or inactive are those of the source. Rule for the calls: active = hit-call score of the fitted dose curve at least 0.9, where 1 is the maximum; inconclusive = response in the unintended direction; inactive = score below 0.9.

The compounds below were run against Nuclear receptor subfamily 4 group A member 2 (Homo sapiens) (UniProt P43354) (assay: ATG_NURR1_TRANS: Attagene TRANS-FACTORIAL HepG2 Assay for human Nuclear Receptor Related Protein 1 (NURR1) (AID 2282985)). Details: HepG2 Attagene TRANS reporter, mRNA readout.
Nuclear receptor subfamily 4 group A member 2 (Homo sapiens), sequence (P43354 whole entry, looked up): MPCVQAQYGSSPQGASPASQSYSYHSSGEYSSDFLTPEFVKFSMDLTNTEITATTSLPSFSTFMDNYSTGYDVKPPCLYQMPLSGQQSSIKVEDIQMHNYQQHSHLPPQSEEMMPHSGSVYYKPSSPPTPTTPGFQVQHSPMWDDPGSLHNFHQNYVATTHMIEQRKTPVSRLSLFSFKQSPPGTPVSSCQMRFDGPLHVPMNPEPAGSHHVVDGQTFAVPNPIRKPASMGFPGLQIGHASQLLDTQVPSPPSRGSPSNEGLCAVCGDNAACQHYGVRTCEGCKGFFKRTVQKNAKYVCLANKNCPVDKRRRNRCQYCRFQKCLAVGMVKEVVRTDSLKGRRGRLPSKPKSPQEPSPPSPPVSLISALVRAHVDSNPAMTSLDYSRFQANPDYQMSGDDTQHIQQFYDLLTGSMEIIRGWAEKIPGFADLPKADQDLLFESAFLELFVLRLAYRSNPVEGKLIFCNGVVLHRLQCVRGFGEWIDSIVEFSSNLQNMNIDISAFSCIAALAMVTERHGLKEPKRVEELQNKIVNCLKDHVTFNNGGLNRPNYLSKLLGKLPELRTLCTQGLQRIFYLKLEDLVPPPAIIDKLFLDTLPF
Description: ATG_TRANS is a cell-based, multiplexed-readout assay that uses HepG2, a human liver cell line, with measurements taken at 24 hours after chemical dosing in a 24-well plate.ATG_NURR1_TRANS is one of 30 assay component(s) measured or calculated from the ATG_TRANS assay. It is designed to make measurements of mRNA induction, a form of inducible reporter, as detected with fluorescence intensity signals by Reverse transcription polymerase chain reaction (RT-PCR) and Capillary electrophoresis technology.Data from the assay component ATG_NURR1_TRANS was analyzed into 1 assay endpoint. This assay endpoint, ATG_NURR1_TRANS, was analyzed in the positive analysis fitting direction relative to DMSO as the negative control and baseline of activity. Using a type of inducible reporter, measures of mRNA for gain-of-signal activity can be used to understand the reporter gene at the transcription factor-level as they relate to the gene NR4A2. Furthermore, this assay endpoint can be referred to as a primary readout, because this assay has produced multiple assay endpoints where this one serves a reporter gene function. To generalize the intended target to other relatable targets, this assay endpoint is annotated to the nuclear receptor intended target family, where the subfamily is orphan.
Human liver HepG2 cells are transiently transfected with multiple reporter transcription units (MRTUs) in 6-well plates using FuGene 6 reagent (Roche; 3 ml FuGene/1 mg DNA). The MRTU constructs are regulated by a cis-regulating element (promoter). […] A major difference between the CIS and TRANS system is that in CIS activities of endogenous TFs are measured, whereas the TRANS assay evaluates changes in activities of exogenous, chimeric NR-Gal4 proteins. […] At the end of 24 hour incubation, total RNA was isolated using TriZol reagent (Invitrogen). The isolated RNA is then reverse-transcribed using oligo(dT) primer and Mo-MLV reverse transcriptase (Invitrogen) with DNAse I (Ambion) treatment for 30 min. The one-tenth of the produced cDNA was amplified by PCR using Taq DNA polymerase (Invitrogen) and two reporter sequence-specific primers. The PCR products were fluorescently labeled by primer extension with 6-arboxyfluorescein (6-FAM) 5'-labeled reporter sequence-specific primer (2 min at 95 C, 20 s at 68 C and 10 min at 72 C) and these products were digested with 5U of HpaI (New England Biolabs) for 2h at 37 C. The fragments were purified using Qiaquick PCR columns (Qiagen), analyzed on an ABI 3130xL genetic analyzer (Applied Biosystems) with peak positions identified by using a set of X-rhodamine (ROX)-labeled MapMarker1000 molecular weight standards (BioVentures). The raw capillary electrophoresis data was processed using Attagraph software (Attagene).

SMILES | outcome | AC50
NCC(F)(F)C(F)(F)C(F)(F)C(F)(F)C(F)(F)C(F)(F)C(F)(F)F | inactive | –
Cc1cc(CCN2CCN(c3nsc4ccccc34)CC2)cc2c1NC(=O)CC2(C)C | inactive | –
OC1CCC(C2CCCCC2)CC1 (stereo not given) | inactive | –
CCc1nn(C2CCCCC2)c2cc(C3(C#N)CCC(C(=O)O)CC3)ccc12 (stereo not given) | inactive | –
CCCCCCCC(=O)O | inactive | –
CC(C)(C)c1cccc(C(C)(C)C)c1O | inactive | –
OCCC(F)(F)C(F)(F)C(F)(F)C(F)(F)C(F)(F)C(F)(F)C(F)(F)C(F)(F)F | inactive | –
CN1CCN(c2ccccc2/C=C2\SCCN(c3ccc(Cl)c(Cl)c3)C2=O)CC1 | inactive | –
O=[N+]([O-])c1ccc(O)cc1 | inactive | –
CC#C[C@]1(O)CC[C@H]2[C@@H]3CCC4=CC(=O)CCC4=C3[C@@H](c3ccc(N(C)C)cc3)C[C@@]21C | inactive | –
CC[C@H](C)[C@@H](C(=O)O)n1sc2ccccc2c1=O | inactive | –
CCCCC[C@H](O)CC(=O)CCc1ccc(O)c(OC)c1 | inactive | –
CN(C)C=O | – | 7.38 µM (active)
C#C[C@]1(O)CC[C@H]2[C@@H]3CCC4=CC(=O)CC[C@@H]4[C@H]3CC[C@@]21C | inactive | –
CCCCC(CC)COC(=O)CCCCC(=O)OCC(CC)CCCC (stereo not given) | inactive | –
CCC(=C(c1ccc(O)cc1)c1ccc(OCCN(C)C)cc1)c1ccccc1 | inactive | –
COCC(C)O (stereo not given) | inactive | –
ClC1=C(Cl)C(Cl)(Cl)C(Cl)=C1Cl | inactive | –
OCCC(F)(F)C(F)(F)C(F)(F)C(F)(F)C(F)(F)C(F)(F)F | inactive | –
CCCCCCCCOC(=O)CCCCCCCCC(=O)OCCCCCCCC | inactive | –

SMILES | outcome | AC50
CCCCCCC(=O)O | inactive | –
Nc1cccc2c(N)cccc12 | inactive | –
CC[C@H](c1ccc(O)cc1)[C@@H](CC)c1ccc(O)cc1 | inactive | –
Cc1ccc(S(=O)(=O)O)c(C)c1 | inactive | –
CCCCCCCCC(=O)O | inactive | –
C=C(C)C(=O)OCCC(F)(F)C(F)(F)C(F)(F)C(F)(F)C(F)(F)C(F)(F)F | inactive | –
O=c1c(-c2ccc(O)cc2)coc2cc(O)ccc12 | inactive | –
CC(C)(C)c1cc(C(C)(C)C)c(O)c(C(C)(C)C)c1 | – | 431 nM (active) and 1.32 µM (active)
Oc1cccc(O)c1 | inactive | –
CCN(CC)CCNc1ccc(CNC=O)c2sc3ccc(OC)cc3c(=O)c12 | – | 0.771 µM (active)
CCCCCCCCCCCCCC[N+](C)(C)C | – | 26.9 µM (active)
NC(=O)N(O)[C@@H]1C=C[C@H](Oc2cccc(Oc3ccc(F)cc3)c2)C1 | inactive | –
COc1cc(CCC(=O)CC(=O)CCc2ccc(O)c(OC)c2)ccc1O | inactive | –
O=C(O)c1ccccc1C(c1ccc(O)cc1)c1ccc(O)cc1 | inactive | –
FC(F)(I)C(F)(F)C(F)(F)C(F)(F)C(F)(F)C(F)(F)I | – | 20.8 µM (active)
COC(=O)CCCCC(=O)OC | inactive | –
Cc1oc(-c2ccccc2)nc1CCOc1ccc(C[C@H](Nc2ccccc2C(=O)c2ccccc2)C(=O)O)cc1 | – | 19.9 µM (active)
Oc1cc2ccccc2c2ccccc12 | inactive | –
O=C1OC2(c3ccccc31)c1cc(Br)c(O)c(Br)c1Oc1c2cc(Br)c(O)c1Br | inactive | –
CCCCCCCCCCCCc1ccccc1S(=O)(=O)O | inactive | –
